Among all 310,000 compounds or so, about 14,000 (4.5%) showed an effect of 50% or more. The effect is printed as a negative number. Shown is part of a subset that was picked to be rich in strong results.
Target: human ether-à-go-go-related gene (hERG) potassium channel (human, UniProt Q12809)
Assay: primary screen, population patch clamp on CHO cells stably expressing hERG; higher = less effect of the substance
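Further: peak tail current of the secondary pulse compared with the same well before compound.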

Chain of human ether-à-go-go-related gene (hERG) potassium channel (Q12809 whole entry, looked up): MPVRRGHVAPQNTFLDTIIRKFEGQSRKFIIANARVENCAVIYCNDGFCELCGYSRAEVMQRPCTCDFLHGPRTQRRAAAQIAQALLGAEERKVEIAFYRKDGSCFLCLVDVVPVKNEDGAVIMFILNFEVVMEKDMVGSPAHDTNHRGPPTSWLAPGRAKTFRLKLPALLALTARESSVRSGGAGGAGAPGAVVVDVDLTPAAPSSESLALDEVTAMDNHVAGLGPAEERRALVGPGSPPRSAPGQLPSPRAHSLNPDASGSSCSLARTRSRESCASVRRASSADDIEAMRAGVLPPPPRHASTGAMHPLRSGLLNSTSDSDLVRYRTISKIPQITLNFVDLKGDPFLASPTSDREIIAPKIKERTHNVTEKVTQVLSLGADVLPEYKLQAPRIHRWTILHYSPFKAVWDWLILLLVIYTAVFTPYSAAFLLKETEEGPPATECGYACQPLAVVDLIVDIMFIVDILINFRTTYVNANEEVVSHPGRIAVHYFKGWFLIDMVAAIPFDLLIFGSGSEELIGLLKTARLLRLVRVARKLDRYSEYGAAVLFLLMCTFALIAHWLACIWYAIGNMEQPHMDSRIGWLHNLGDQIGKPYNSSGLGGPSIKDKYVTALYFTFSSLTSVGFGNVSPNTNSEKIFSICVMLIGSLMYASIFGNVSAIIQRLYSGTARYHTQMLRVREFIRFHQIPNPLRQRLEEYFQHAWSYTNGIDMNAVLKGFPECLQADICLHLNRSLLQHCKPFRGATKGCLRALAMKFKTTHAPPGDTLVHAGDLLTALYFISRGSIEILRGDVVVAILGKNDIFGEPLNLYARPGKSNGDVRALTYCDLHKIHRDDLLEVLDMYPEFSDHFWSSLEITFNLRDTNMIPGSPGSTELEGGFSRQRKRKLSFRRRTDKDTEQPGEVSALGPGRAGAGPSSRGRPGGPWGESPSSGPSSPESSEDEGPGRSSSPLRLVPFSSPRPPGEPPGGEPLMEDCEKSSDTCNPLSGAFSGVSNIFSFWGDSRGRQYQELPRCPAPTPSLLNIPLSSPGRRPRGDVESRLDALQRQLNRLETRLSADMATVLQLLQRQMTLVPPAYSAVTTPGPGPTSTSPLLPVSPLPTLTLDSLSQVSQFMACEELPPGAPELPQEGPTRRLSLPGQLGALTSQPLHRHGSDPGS

| Structure (SMILES) | hERG current change (%, negative = inhibition) at 10uM [%] |
| --- | --- |
| CC(Oc1ccccc1)C(=O)Nc1c2c(nn1-c1ccccc1)CS(=O)(=O)C2 (stereo not drawn) | 18.2 |
| CS(=O)(=O)O.c1ccc(-c2ccc3c(c2)c2c4n3CCN=C4CCC2)cc1 | -61.5 |
| CCC(Sc1nc2ccccc2c(=O)n1CCN1CCOCC1)C(=O)NCc1cccnc1 (stereo not drawn) | -37 |
| Cc1cc(C)cc(NC(=O)C2CCN(c3nc(C)cc(C)n3)CC2)c1 | -3.58 |
| CCn1c(=O)c(C(=O)CN2CCCc3ccccc32)c(N)n(Cc2ccccc2)c1=O | -6.1 |
| CC(C)OCCCNC(=O)NC(=O)c1ccc(Cl)cc1 | -6.21 |
| C=CCCc1ccc(C#N)c(SCc2c(C(=O)OCC)c3cc(OC(C)=O)c(Br)cc3n2C)n1 | -1.18 |
| CC(=O)N1CCN(c2ccc(NC(=O)c3ccco3)cc2Cl)CC1 | 0.303 |
| CCCCN(C)CCN1C(=O)C2C(C(=O)Nc3cccc(OC)c3)C3C=CC2(O3)C1C(=O)NC1CCCCC1C (stereo not drawn) | -14.7 |
| Cc1ccc(CNC(=O)C2CCCC2)cc1 | 8.93 |
| Cl.OC(COc1ccc2c(c1)OCO2)CN1CCc2ccccc2C1 (stereo not drawn) | -28.5 |
| O=C(COc1ccccc1)Nc1nnc(COc2ccccc2)s1 | 4.24 |
| N#C/C(=C\c1ccc(OC(F)F)cc1)C(=O)N1CCCCC1 | -21.8 |
| O=C(Nc1ccccc1-c1ccccc1)c1ccccc1 | 13.2 |
| Nc1nc2c(nc(SCc3ccccc3Br)n2C2OC(CO)C(O)C2O)c(=O)[nH]1 (stereo not drawn) | 34.9 |
| O=C1C=C(Nc2cccc(Cl)c2)CC(c2ccco2)C1 (stereo not drawn) | -4.15 |
| N#Cc1nc(COc2ccc(Br)cc2)oc1NCCCn1ccnc1 | -63.2 |
| O=C(Cn1ncc2c3ccccc3n(Cc3cccc(Cl)c3)c2c1=O)N1CCC2(CC1)OCCO2 | -69 |
| CN(Cc1c(F)cccc1Cl)S(=O)(=O)c1cccs1 | -19.8 |
| C=C(C)c1cccc(C(C)(C)NC(=O)NCC2CCCO2)c1 (stereo not drawn) | 3.74 |
| O=C(c1cccc(S(=O)(=O)N2CCCC2)c1)N1CCN(c2ccccc2F)CC1 | -18.1 |

| Structure (SMILES) | hERG current change (%, negative = inhibition) at 10uM [%] |
| --- | --- |
| CC(C)CCNC(=O)CCn1nc(-c2ccccc2)ccc1=O | -46.8 |
| COC(=O)CN1C(c2ccccc2)=Nc2ccc(Cl)cc2C1c1ccccc1 (stereo not drawn) | -66.4 |
| CC1(C)O[C@@H]2CC3C4C[C@H](F)C5=CC(=O)C=CC5(C)C4C(O)CC3(C)[C@]2(C(=O)CO)O1 (stereo partly drawn) | 1.68 |
| Cc1cc(S(=O)(=O)N2CCOCC2)ccc1OCC(=O)Nc1cccc(C(F)(F)F)c1 | 19.8 |
| Cc1ccc2c(c1)C(c1ccccc1)N(C(=O)CC(C)C)CC(=O)N2 (stereo not drawn) | -28.5 |
| S=c1[nH]nc(-c2ccc3ccccc3n2)n1-c1ccc2c(c1)OCCO2 | 17.7 |
| COc1cc(Br)c(-c2sc(Nc3ccccc3)n[n+]2-c2ccccc2)cc1OC.[Cl-] | -68.7 |
| NC(=O)CCn1c(C(=O)c2cccc([N+](=O)[O-])c2)c2ccccc2[n+]1[O-] | 4.25 |
| Cc1cc2nc(C)n(CCCNC(=O)Nc3ccc(C#N)cc3)c2cc1C | -34 |
| CCCC(=O)Nc1nnc(SCC(=O)NCc2cccs2)s1 | 8.39 |
| COc1ccc(CCNC(=O)Cc2nn(C)c(=O)c3ccccc23)cc1OC | 0.902 |
| CCOC(=O)C1=NN(c2cccc(Cl)c2)C2=NC(C)=C(C(=O)OC)C(c3cccs3)N12 (stereo not drawn) | 6.72 |
| COc1cccc(-c2nnc(SCc3nc4ccccc4s3)n2C)c1 | -29 |
| CCN(CC)c1ccc(CNc2ccc3c(c2)ncn3C(C)(C)C)cc1 | 1.91 |
| Cn1c(SCC(=O)NCc2ccccc2)nc2c([nH]c3ccccc32)c1=O | 8.94 |
| COc1cccc(-c2nn(Cc3ccccc3)cc2CO)c1 | 8.47 |
| COc1ccc(C(=O)Nc2ncc(C)s2)cc1S(=O)(=O)N1CCOCC1 | -56.2 |
| COc1cc(CN2CCN(CCCc3ccccc3)C(CCO)C2)cc(OC)c1O (stereo not drawn) | -61.5 |
| CC(=O)N1CCN(c2ccc(NC(=O)c3cccc(Cl)c3Cl)cc2)CC1 | -8.8 |
| CCN(CC)/C(=N\S(=O)(=O)c1ccc(F)cc1)c1ccccc1 | 8.34 |
| COc1ccccc1C1=NCc2nnc(CSC)n2-c2ccc(Cl)cc21 | -19.1 |
